Measurements reported in the supplement of paper PMC6555819.

These sequences were tested on VDR:RXRa (NR concentration 270 nM, RXRa partner concentration 90 nM) (assay: PBM binding z-score (relative to random genomic background probes); higher = stronger binding; sequences stand for … in GC…GCGATTGACAGCGTAGAATGAAGG).
Description: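 Protein-binding microarray (Agilent 4x180K custom design, double-stranded 60-nt probes: 5' GC cap, 34-nt variable region, 24-nt constant primer region; full probe sequence given). Purified or IVT nuclear receptor:RXRα heterodimers (3:1 NR:RXRα, mostly 270:90 nM) or homodimers were incubated for 1 h in PBS with 2% milk and no ligand, then detected with Alexa488 antibodies. Fluorescence from o1-orientation probes (~5 replicates averaged) was converted to z-scores against 500 random hg19 background probes. Variable regions are seed direct-repeat (DR0–DR5) sites, all their single-nucleotide variants and half-site ablations.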
ATCGAAAGGTCGACCAGGTGAGTATACACCGTTT gave a PBM binding z-score of 3.73.
CAAACTAGGTCACTAAAGGTCAAAGTCGAATGAC gave a PBM binding z-score of 6.48.
For TGTCAATGTTCAAAGGTAACGTAAGTATCCACAC, the PBM binding z-score was 0.373.
AGAATGAGGTCATACGTAGATCAGGGAAGAAAGT gave a PBM binding z-score of 5.41.
Sequence AGAATGAGGTTAAGTTCAGGGAAACAGAATACAT has a PBM binding z-score of 3.33.
CGTCCAAGGTCTAGGTCAGTGAAAGAGACTCGAA showed a PBM binding z-score of 0.105.
CGTCCAAGGTCAATGCTAGATCAGTGAAAGCATT showed a PBM binding z-score of 3.51.
In the case of CCTTACGGGTCACTGACAGGTTATAGCGTTTGGA, the PBM binding z-score is reported as 3.63.
With CGAACAAGGTCACCAGGACAGTGAAGAGGTTGGA the PBM binding z-score was 4.8.
With ATCGAAAGGTCAAGGTGAGTATAGAGAAAGGGAA the PBM binding z-score was 5.32.
For GGAACGAGGTCAAAGTTGATAGCATCTGTCGACG, the PBM binding z-score was 5.81.
In the case of AACGAAAGGTCGAAGGTGAGTATACCCACCCGAA, the PBM binding z-score is reported as 2.9.
TCTAGTTGGTCACGGAGGACACACACGACGGGTA gave a PBM binding z-score of 2.67.
Work on AATACAGGGTAACTAGGCCAGAGTAGGTACGAAT yielded a PBM binding z-score of 0.199.
In the case of AGAATGAGGTCATTAAGATCAGGGAATTGCGGTC, the PBM binding z-score is reported as 5.8.
CGAACGAGGTCATGAGTTGATAGCAAATGCCGAT was tested, and the PBM binding z-score was 5.57.
In the case of GATACAGGGTCAGCTACAGGCCAGAGTATGGAAA, the PBM binding z-score is reported as 2.55.
CCGACGGGGGCAAAGGTTACCATACTCAGTACGA showed a PBM binding z-score of 5.11.
AGAATGAGGTCACCAAAGATCAGGGAAACGCTTG was tested, and the PBM binding z-score was 5.55.
In the case of TATTCAGGGTCAAAGGCCAGAGTACGAATGTCGA, the PBM binding z-score is reported as 5.12.
Sequence ATATGTAGGTTAGCTGGGGTCCTTCAGACTAGGC has a PBM binding z-score of 0.978.
Work on TAGCCTAGGTCGTTCAGGGGCCAGTATAGAAAGC yielded a PBM binding z-score of 0.798.
TACCCTAGGTCATTCAGGGGCCAGTATAGAAAGC showed a PBM binding z-score of 3.44.
TAGCCTAGGTCACATCGGGCCAGTATACGCTATA showed a PBM binding z-score of 2.43.
In the case of AGAATGAGGTTAAACGTAGATCAGGGAAGAAAGT, the PBM binding z-score is reported as 2.03.
Sequence TAGCCTAGGTCATTCAGGGGCAAGTATAGAAAGC has a PBM binding z-score of 5.23.
Sequence ATCGAAAGGTCCACGAGGTGAGTATACACCGTTT has a PBM binding z-score of 1.22.
CCTTACGGGTCACGTGGTTATAGCACGACGAGCG was tested, and the PBM binding z-score was 3.94.
Work on ACTTACGGGTCTACGAGGTTATAGCACGCGTATA yielded a PBM binding z-score of 2.83.
CCTGCGAGGTCATGGTCAGCTAATCTACAGTATG showed a PBM binding z-score of 5.17.
Sequence ATCAAAAGGTCGAGGTGAGTATAGAGAAAGGGAA has a PBM binding z-score of 3.29.
For CAAACTAGGTCAAGGTCTAAGTCGGTTTGTGCCA, the PBM binding z-score was 1.95.
CCTACTGGGCCAAAGAGGTCATTGATGCCGATAA gave a PBM binding z-score of 5.68.
In the case of ATATGTAGGTTAGGGTCAGTCAGAAAGTAGGGAA, the PBM binding z-score is reported as 2.49.
For ACTCGGATGACAAAGGTCAGAGCTACGCCAGTGA, the PBM binding z-score was 3.14.
CGTCCAAGGTCATTGGAGGTCAGTGAAGACAGAT was tested, and the PBM binding z-score was 7.03.
In the case of CCTGCTAGGTCATGGTCAGCGAATCTACAGTATG, the PBM binding z-score is reported as 1.5.
Work on ATCTCTAGGTTAAGATAGTTCAGTGAATGCAAAT yielded a PBM binding z-score of 2.26.
For TAGCCTAGGGCATTCAGGGGCCAGTATAGAAAGC, the PBM binding z-score was -0.213.
For AGTCAAAGGTCATCTAGGTAACGTAAGATATGCT, the PBM binding z-score was 6.04.
